PubChem BioAssay AID1159580 (chemical genetic matrix, 2015)
Out of some 5,500 compounds screened, about 2,000 (36%) were called active. Roughly 18% stayed inconclusive and do not appear here. Cut-off read from the data, not from the text of the source: active = normalized growth mostly below about 0.91 (no sharp cut-off); inconclusive = no clear call, values can overlap the other calls; inactive = mostly above about 0.92. The list shows a part of the results.

Assay: chemical genetic growth profiling, strain panel (AID 1159580);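 note: tested at 20 µM; growth read once vehicle control cultures reached saturation at 30 °C; 1 = growth at the plate median or of vehicle wells; lower values mean less growth of the strain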
Details: growth OD

Measured: normalized growth

COc1ccccc1OCCNCC(O)COc1cccc2[nH]c3ccccc3c12 (stereo unspecified)
inactive: S. cerevisiae deletion strains, locus YKL009W, strain mrt4, hits give low values 1.01 | S. cerevisiae deletion strains, locus YKL068W, hits give low values 1.01 | S. cerevisiae deletion strains, locus YKL085W, strain MDH1 (second series), hits give low values 1.01 | S. cerevisiae deletion strains, locus YKL085W, strain MDH1, hits give low values 1.01 | S. cerevisiae deletion strains, locus YKL160W, strain elf1, hits give low values 1.01 | S. cerevisiae deletion strains, locus YKL190W, strain CNB1, hits give low values 0.997 | S. cerevisiae deletion strains, locus YKR001C, strain vps1, hits give low values 1.05 | S. cerevisiae deletion strains, locus YKR026C, strain gcn3, hits give low values 1.02 | S. cerevisiae deletion strains, locus YKR091W, strain srl3, hits give low values 1.01 | S. cerevisiae deletion strains, locus YLL001W, strain dnm1, hits give low values 1.01 | S. cerevisiae deletion strains, locus YLL026W, hits give low values 1.02 | S. cerevisiae deletion strains, locus YLL041C, strain sdh2, hits give low values 1.01 | S. cerevisiae deletion strains, locus YLR027C, strain aat2, hits give low values 1.01 | S. cerevisiae deletion strains, locus YLR039C, strain RIC1, hits give low values 1.09 | S. cerevisiae deletion strains, locus YLR058C, strain SHM2, hits give low values 1 | S. cerevisiae deletion strains, locus YLR102C, strain apc9, hits give low values 1 | S. cerevisiae deletion strains, locus YLR113W, strain HOG1, hits give low values 0.987 | S. cerevisiae deletion strains, locus YLR221C, strain rsa3, hits give low values 1.01 | S. cerevisiae deletion strains, locus YLR258W, strain gsy2, hits give low values 1.02 | S. cerevisiae deletion strains, locus YLR262C, strain YPT6 (second series), hits give low values 1.05 | S. cerevisiae deletion strains, locus YLR262C, strain YPT6, hits give low values 1.06 | S. cerevisiae deletion strains, locus YLR268W, strain sec22, hits give low values 1.01 | S. cerevisiae deletion strains, locus YLR320W, strain mms22, hits give low values 1.02 | S. cerevisiae deletion strains, locus YLR330W, strain CHS5, hits give low values 1.01 | S. cerevisiae deletion strains, locus YLR342W, strain FKS1 (second series), hits give low values 0.993 | S. cerevisiae deletion strains, locus YLR342W, strain FKS1, hits give low values 1.01 | S. cerevisiae deletion strains, locus YLR357W, strain rsc2, hits give low values 1 | S. cerevisiae deletion strains, locus YLR370C, strain arc18, hits give low values 1.01 | S. cerevisiae deletion strains, locus YLR371W, strain rom2, hits give low values 1.01 | S. cerevisiae deletion strains, locus YLR384C, strain iki3, hits give low values 1.03 | S. cerevisiae deletion strains, locus YLR418C, strain cdc73, hits give low values 0.999 | S. cerevisiae deletion strains, locus YML016C, strain PPZ1, hits give low values 1.01 | S. cerevisiae deletion strains, locus YML032C, strain rad52, hits give low values 1.02 | S. cerevisiae deletion strains, locus YML120C, strain ndi1, hits give low values 1.01 | S. cerevisiae deletion strains, locus YML124C, strain tub3, hits give low values 1.02 | S. cerevisiae deletion strains, locus YMR058W, strain fet3, hits give low values 1.03 | S. cerevisiae deletion strains, locus YMR078C, strain ctf18, hits give low values 1.02 | S. cerevisiae deletion strains, locus YMR125W, strain sto1, hits give low values 1.01 | S. cerevisiae deletion strains, locus YMR129W, hits give low values 1.01 | S. cerevisiae deletion strains, locus YMR205C, strain PFK2, hits give low values 1.04 | S. cerevisiae deletion strains, locus YMR223W, strain ubp8, hits give low values 1 | S. cerevisiae deletion strains, locus YMR231W, strain pep5, hits give low values 1.01 | S. cerevisiae deletion strains, locus YMR263W, strain SAP30, hits give low values 0.979 | S. cerevisiae deletion strains, locus YMR307W, strain GAS1, hits give low values 0.972 | S. cerevisiae deletion strains, locus YNL067W, strain RPL9B, hits give low values 0.962 | S. cerevisiae deletion strains, locus YNL071W, strain lat1, hits give low values 0.996 | S. cerevisiae deletion strains, locus YNL128W, strain TEP1, hits give low values 1 | S. cerevisiae deletion strains, locus YNL153C, strain GIM3, hits give low values 1 | S. cerevisiae deletion strains, locus YNL183C, strain NPR1, hits give low values 0.962 | S. cerevisiae deletion strains, locus YNL209W, strain ssb2, hits give low values 1.02 | S. cerevisiae deletion strains, locus YNL233W, strain BNI4, hits give low values 1 | S. cerevisiae deletion strains, locus YNL248C, strain rpa49, hits give low values 1.02 | S. cerevisiae deletion strains, locus YNL250W, strain rad50, hits give low values 1 | S. cerevisiae deletion strains, locus YNL271C, strain bni1, hits give low values 1.02 | S. cerevisiae deletion strains, locus YNL298W, strain CLA4, hits give low values 1.03 | S. cerevisiae deletion strains, locus YNL307C, strain MCK1, hits give low values 1.01 | S. cerevisiae deletion strains, locus YNL322C, strain KRE1 (second series), hits give low values 0.989 | S. cerevisiae deletion strains, locus YNL322C, strain KRE1, hits give low values 1 | S. cerevisiae deletion strains, locus YNR049C, strain mso1, hits give low values 1.01 | S. cerevisiae deletion strains, locus YNR052C, strain pop2, hits give low values 1.01 | S. cerevisiae deletion strains, locus YOL006C, strain TOP1, hits give low values 1 | S. cerevisiae deletion strains, locus YOL012C, strain htz1 0.91 | S. cerevisiae deletion strains, locus YOL147C, strain pex11, hits give low values 1.01 | S. cerevisiae deletion strains, locus YOR001W, strain rrp6, hits give low values 1.01 | S. cerevisiae deletion strains, locus YOR061W, strain CKA2, hits give low values 1.01 | S. cerevisiae deletion strains, locus YOR069W, strain VPS5, hits give low values 0.997 | S. cerevisiae deletion strains, locus YOR070C, strain gyp1, hits give low values 1 | S. cerevisiae deletion strains, locus YOR080W, strain dia2, hits give low values 1 | S. cerevisiae deletion strains, locus YOR083W, strain WHI5, hits give low values 1 | S. cerevisiae deletion strains, locus YOR106W, strain vam3, hits give low values 1.02 | S. cerevisiae deletion strains, locus YOR136W, strain idh2, hits give low values 1.02 | S. cerevisiae deletion strains, locus YOR144C, strain elg1, hits give low values 1.02 | S. cerevisiae deletion strains, locus YOR184W, strain ser1, hits give low values 0.999 | S. cerevisiae deletion strains, locus YOR231W, strain MKK1, hits give low values 0.999 | S. cerevisiae deletion strains, locus YOR265W, strain rbl2, hits give low values 0.996 | S. cerevisiae deletion strains, locus YOR270C, strain vph1, hits give low values 1.03 | S. cerevisiae deletion strains, locus YOR290C, strain snf2, hits give low values 1.01 | S. cerevisiae deletion strains, locus YOR316C, strain cot1, hits give low values 1.02 | S. cerevisiae deletion strains, locus YPL051W, strain arl3, hits give low values 1.01 | S. cerevisiae deletion strains, locus YPL055C, strain LGE1, hits give low values 1.01 | S. cerevisiae deletion strains, locus YPL078C, strain atp4, hits give low values 1.03 | S. cerevisiae deletion strains, locus YPL106C, strain sse1, hits give low values 1.02 | S. cerevisiae deletion strains, locus YPL240C, strain hsp82, hits give low values 1.01 | S. cerevisiae deletion strains, locus YPL241C, strain CIN2, hits give low values 0.996 | S. cerevisiae deletion strains, locus YPL256C, strain CLN2, hits give low values 0.994 | S. cerevisiae deletion strains, locus YPR119W, strain clb2, hits give low values 1.02 | S. cerevisiae deletion strains, locus YPR141C, strain kar3, hits give low values 1.03 | S. cerevisiae deletion strains, locus YPR163C, strain tif3, hits give low values 1.02 | S. cerevisiae deletion strains, locus YPR167C, strain met16, hits give low values 1.02 | S. cerevisiae deletion strains, strain wtn01, hits give low values 1.01 | S. cerevisiae strains, strain wild type, hits give low values 0.984
